{"source": "ChEMBL document CHEMBL4513216", "about": "“Probing the Open Global Health Chemical Diversity Library for Multistage-Active Starting Points for Next-Generation Antimalarials” (ACS Infect Dis, 2020)", "note": "The campaign covered roughly 69,000 compounds. About 8,600 (12%) showed an effect of 50% or more. This is one part of a sample in which strong results are shown more often than they occur."}
{"test_system": "Plasmodium berghei", "experiment": "Screen against P. berghei liver stage (PbLuc), transformed with Luciferase, at 10uM", "type": "functional, HepG2", "settings": "tested at 10 uM", "units": {"INHIBITION": "%"}}
{"smiles": "Cc1cc(CN2CCN(Cc3ccccc3F)CC2)no1", "INHIBITION": -4.35}
{"smiles": "CN(Cc1nnc2n1CCC2)C(=O)c1ccc2c(c1)OCCCO2", "INHIBITION": 26.4}
{"smiles": "O=C(C[C@@H]1COC[C@H]2CN(Cc3cccnc3)C[C@@H]12)N1CCOCC1", "INHIBITION": 19.5}
{"smiles": "N#Cc1c(F)cccc1Nc1cnn(CC(=O)N2CCOCC2)c1", "INHIBITION": 19.2}
{"smiles": "O=C(Nc1cccc(CNCc2cccs2)c1)C1CCCC1", "INHIBITION": 36.9}
{"smiles": "Cn1cnc2c1CCN(CCCOc1ccc(S(C)(=O)=O)cc1)C2", "INHIBITION": 49}
{"smiles": "CCO[C@@H]1CO[C@@]2(CCCN(S(=O)(=O)c3cccnc3)C2)C1", "INHIBITION": 30.7}
{"smiles": "COC1[C@@H]2CC[C@H]1CN(c1nc(C)nc3ccsc13)C2", "note": "(stereo partly specified)", "INHIBITION": 43}
{"smiles": "CCn1ncnc1CN1CCc2[nH]cnc2C1Cc1ccccc1", "note": "(stereo unspecified)", "INHIBITION": -56.1}
{"smiles": "N#CCCN(Cc1cccnc1)C(=O)c1ccc(OCC2CC2)cc1", "INHIBITION": -92.2}
{"smiles": "CC(C)=CCN1CCC2(CC1)CC(=O)N(Cc1cc(F)cc(F)c1)C2", "INHIBITION": 38.6}
{"smiles": "CN1CCCC2(CC1)CCN(C(=O)CCc1ccccc1O)CC2", "INHIBITION": 56.5}
{"smiles": "O=C1CSC(c2ccc3c(c2)OCO3)c2cnn(C3CCCCC3)c2N1", "note": "(stereo unspecified)", "INHIBITION": 38.9}
{"smiles": "CS(=O)(=O)N1CCC2(CN(C(=O)c3cccnc3)C2)C1", "INHIBITION": 33.5}
{"smiles": "Cc1nnc(CN(C)C2CCCN(Cc3noc(C4CC4)n3)C2)o1", "note": "(stereo unspecified)", "INHIBITION": 27.8}
{"smiles": "CC(C)c1cc(NCC(O)CO)n2nccc2n1", "note": "(stereo unspecified)", "INHIBITION": 36.8}
{"smiles": "NC(=O)[C@H]1CCCN1C(=O)c1csc(-c2ccc(C(F)(F)F)cc2)n1", "INHIBITION": -2.25}
{"smiles": "Cn1cc(C[C@H]2[C@H](O)CCN2Cc2ccc(F)cc2)cn1", "INHIBITION": 57.9}
{"smiles": "CC(=O)NCCNC(=O)N(C)Cc1ccc2c(c1)OCCO2", "INHIBITION": 56.6}
{"smiles": "COCCNC(=O)c1c(-n2cnnn2)sc2c1CCCC2", "INHIBITION": -6.42}
{"smiles": "COC(=O)[C@H]1CN(C(=O)c2cscn2)C[C@@H]1c1ccc(F)cc1", "INHIBITION": 32.8}
{"smiles": "Cc1nn(C)c(C)c1CN(C)C(=O)c1cc(C(F)(F)F)n(C)n1", "INHIBITION": 42.45}
{"smiles": "CN(CC(N)=O)CC(=O)N1CC=C(c2ccccc2)CC1", "INHIBITION": -46.4}
{"smiles": "O=C(Cc1ccccc1C(F)(F)F)N1CCC2(CC1)OCCCC2O", "note": "(stereo unspecified)", "INHIBITION": 13.2}
{"smiles": "COCc1cc(N2CCN(c3ccc(Cl)cn3)CC2)n2nccc2n1", "INHIBITION": 54.5}
{"smiles": "O=C(c1cc(C2CC2)on1)N1C[C@@H]2COC[C@]2(COc2cccnc2)C1", "INHIBITION": 72}
{"smiles": "N#Cc1ccccc1N1CC2(CCCCN2CC2CC2)CC1=O", "note": "(stereo unspecified)", "INHIBITION": 15.3}
{"smiles": "CSCCCN(CCN1CCOCC1)Cc1ccco1", "INHIBITION": 45.8}
{"smiles": "Cc1cnc(CN(C)C2CCN(CCn3cc(C#N)cn3)C2)o1", "note": "(stereo unspecified)", "INHIBITION": 44.8}
{"smiles": "CCc1c(C(=O)Nc2ccc(F)c(C(=O)NC)c2)cnn1CC(C)C", "INHIBITION": 30.9}
{"smiles": "Cc1ccc(C2CCCN2CC(=O)N(CCC#N)c2ccccc2)cc1", "note": "(stereo unspecified)", "INHIBITION": 62.8}
{"smiles": "CC(NC(=O)N(C)Cc1ccncc1)c1cn(-c2ccccc2)nn1", "note": "(stereo unspecified)", "INHIBITION": 60.1}
{"smiles": "CC(=O)Nc1nc(C)c(S(=O)(=O)NCCc2cccnc2)s1", "INHIBITION": 13}
{"smiles": "COCC1c2c(cnn2C)CCN1C(=O)c1cc(C)on1", "note": "(stereo unspecified)", "INHIBITION": 38.5}
{"smiles": "CNC(=O)c1cnn2c(C3CCCN3C)ccnc12", "note": "(stereo unspecified)", "INHIBITION": -6.73}
{"smiles": "CN(CC(F)(F)F)C(=O)CNC(=O)N1CCCC(C(F)(F)F)C1", "note": "(stereo unspecified)", "INHIBITION": 18.6}
{"smiles": "CN(C)c1ccc(C(=O)N2CCCc3cc(OC(F)(F)F)ccc32)cn1", "INHIBITION": 26.7}
{"smiles": "Cc1cc(-c2cccc3c2CCNC3)cnc1-n1cnnc1", "INHIBITION": 26.4}
{"smiles": "CCCn1c(C)cc(C(=O)CN2C(=O)c3ccccc3CS2(=O)=O)c1C", "INHIBITION": 31.8}
{"smiles": "CCC(CO)N(Cc1ccccn1)Cc1c[nH]nc1-c1ccc(F)cc1", "note": "(stereo unspecified)", "INHIBITION": 78.9}
{"smiles": "Cc1cnc2c(S(=O)(=O)NCC3CCOC3)cccc2c1", "note": "(stereo unspecified)", "INHIBITION": 3.15}
{"smiles": "Cc1cc(CNC2(CO)CCOCC2)ccc1Br", "INHIBITION": 18.6}
{"smiles": "COCCN(Cc1ccco1)c1ncc(C#N)cc1Cl", "INHIBITION": 28}
{"smiles": "COc1nccnc1-c1cc(NC2CCCC2)nc2[nH]ccc12", "INHIBITION": 60}
{"smiles": "O=C(NCc1cc(N2CCOCC2)ncn1)c1cccc(CO)n1", "INHIBITION": 71.1}
{"smiles": "CCn1cnnc1CNC(=O)N1CCOCC1", "INHIBITION": -4.1}
{"smiles": "CS(=O)(=O)c1ccc(-c2nc(C(=O)N3CCCC3)n3ccccc23)cc1", "INHIBITION": -42.9}
{"smiles": "Cc1cccc(COC[C@@]23CCC[C@@H]2CN(S(=O)(=O)N(C)C)C3)n1", "INHIBITION": 52.6}
{"smiles": "CC(Sc1n[nH]c(-c2ccc3c(c2)CCC3)n1)C(N)=O", "note": "(stereo unspecified)", "INHIBITION": -56.1}
{"smiles": "COc1ccccc1C(N)CC(C)C", "note": "(stereo unspecified)", "INHIBITION": 48.3}
{"smiles": "Cc1cc(C)n(CC2CN(CCOc3cccc(C#N)c3)CCO2)n1", "note": "(stereo unspecified)", "INHIBITION": 20.6}
{"smiles": "COCCn1ccc(NC(=O)CNC(=O)CC(C)(C)C)n1", "INHIBITION": 34.9}
{"smiles": "CN1CCN(CC2(O)CCCN(S(=O)(=O)c3cn[nH]c3)CC2)CC1", "note": "(stereo unspecified)", "INHIBITION": 29.6}
{"smiles": "Cc1ncsc1-c1ccn(CC(=O)Nc2cnn(C)n2)n1", "INHIBITION": 85.7}
{"smiles": "CCCc1ccc(OC23CCCN(CC2)C3)c(OC)c1", "note": "(stereo unspecified)", "INHIBITION": 14.9}
{"smiles": "CC(C)NC(=O)N1CCCn2cnc(CN3CCCC3=O)c2C1", "INHIBITION": -12.2}
{"smiles": "Cn1nc(-c2cccc(Cl)c2)c(Br)c1C(=O)O", "INHIBITION": 46.1}
{"smiles": "CN(C(=O)CN1CCC(NC(=O)c2cccs2)CC1)c1ccccc1", "INHIBITION": 16.9}
{"smiles": "O=C1CCNc2ccc(F)cc2CN1Cc1ccco1", "INHIBITION": 1.8}
{"smiles": "Cn1ccc(NCc2cc3cc(F)ccc3o2)n1", "INHIBITION": -18}
{"smiles": "Cc1nc(NCCCn2cccn2)c2c(n1)c(C)nn2C", "INHIBITION": 57.3}
{"smiles": "CCOCc1cnc2n1CCN(C(=O)C1=CCCC1)C2C", "note": "(stereo unspecified)", "INHIBITION": 5.96}
{"smiles": "CN(C)C1CCCN(C(=O)c2ccc3sc4c(c3c2)CCNC4=O)CC1", "note": "(stereo unspecified)", "INHIBITION": 60.3}
{"smiles": "CCOCC(=O)N1Cc2[nH]nc(COCC3CC3)c2C1", "INHIBITION": 2.4}
{"smiles": "Cc1nc(-c2ccccc2)cc2nn(CC(N)=O)c(=O)n12", "INHIBITION": 28.6}
{"smiles": "CC(=O)N1CCC(N2CCN(Cc3ccc(C)o3)C(CCO)C2)CC1", "note": "(stereo unspecified)", "INHIBITION": 33.7}
